Assay results reported in PubChem BioAssay.
Values without a mark were called inactive. The rule behind the calls is not given here.

Biological target: Pantothenate synthetase (Mycobacterium tuberculosis (strain ATCC 25618 / H37Rv)) (UniProt P9WIL5)
Assay: Recombinant Mtb pantothenate synthetase (PanC) inhibitors, coupled enzyme, confirmatory (AID 375);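 note: 0% = full reaction with vehicle and 100% = no enzyme background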
Details: coupled enzyme assay; at 10 µM, hits give high values

Sequence of Pantothenate synthetase (Mycobacterium tuberculosis (strain ATCC 25618 / H37Rv)) (P9WIL5 whole entry, looked up): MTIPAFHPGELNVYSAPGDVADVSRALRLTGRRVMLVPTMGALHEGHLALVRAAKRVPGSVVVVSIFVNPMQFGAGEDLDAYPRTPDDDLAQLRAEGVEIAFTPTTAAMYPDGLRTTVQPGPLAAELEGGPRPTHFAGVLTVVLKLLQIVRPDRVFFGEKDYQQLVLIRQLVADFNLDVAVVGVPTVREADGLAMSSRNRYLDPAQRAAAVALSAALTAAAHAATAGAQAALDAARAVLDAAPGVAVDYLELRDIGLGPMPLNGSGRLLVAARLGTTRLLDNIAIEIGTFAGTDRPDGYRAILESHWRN

In order of rising inhibition:
1. COc1ccc2cc(C#N)c(NC(C)C)nc2c1  0%
2. CC(=O)Nc1cccc(NC(=O)C2CCCN2C(=O)Nc2ccc(C)cc2)c1 (stereo not given)  0%
3. CCOC(=O)c1cnc2c(OC)cccc2c1N1CCN(c2ccc(OC)cc2)CC1  0%
4. COc1ccc2[nH]c(=O)c(CN(C(=O)c3ccncc3)C(C)C)cc2c1  0%
5. O=C(c1ccccc1Cl)N1CCc2ccccc2C1  0%
6. CCOc1ccc(NC(=O)c2ccccc2O)cc1  0%
7. Cn1c(Cc2ccccc2)nnc1SCC(=O)NC1CCCCC1  0%
8. O=C(Nc1cccc2ccccc12)c1ccc(Br)o1  0%
9. CCOc1ccc(-c2nnn(CC(=O)N3CCN(c4ccc(F)cc4)CC3)n2)cc1OCC  0%
10. COc1ccccc1-c1ccc(Nc2cccc(C(C)=O)c2)nn1  0%
11. Nc1nc(C2C(=O)CCCC2=O)cs1  0%
12. Cc1nn(Cc2ccccc2)c2c1C(c1ccncc1)C(C#N)=C(N)O2 (stereo not given)  0%
13. CN1CCN(c2oc(COc3ccc(-c4ccccc4)cc3)nc2C#N)CC1  0%
14. CCOC(=O)C1=C(C)N=C2SC(C)C(=O)N2C1c1cccc(F)c1 (stereo not given)  0%
15. O=C(CCNS(=O)(=O)c1ccc(Cl)cc1)NCc1ccccn1  0%
16. Fc1cccc(NCc2cn3ccccc3n2)c1  0%
17. CCOC(=O)C1=C(C)N=c2s/c(=C\c3cccn3C)c(=O)n2C1c1cccc(OC)c1OC (stereo not given)  0%
18. C[C@H](NC(=O)NCc1cccs1)C(=O)O  0%
19. COc1ccc(Oc2nc(Oc3ccc(OC)cc3)nc(Oc3ccc(OC)cc3)n2)cc1  0%
20. COc1cc(Cn2c(-c3nonc3N)nc3ccccc32)ccc1C  0%
21. C=CCSc1ncccc1C(=O)O  0%
22. COc1cc(C2=NOC(C(=O)NCc3ccc(F)cc3)C2)cc(OC)c1OC (stereo not given)  0%
23. CCSc1nc2c(c(=O)n1CC)SC(C)C2 (stereo not given)  0%
24. O=C(COC(=O)CCC(=O)c1cccs1)NCc1ccco1  0%
25. Clc1ccc(OCCCn2cncn2)cc1Cl  0%
26. CCC(c1nnc(SCC(=O)NCC2CCCO2)n1Cc1ccccc1)N(C)C (stereo not given)  0%
27. Cc1ccccc1-c1nc(Cc2ccccc2)no1  1%
28. O=C(COC(=O)C1CC1)c1c[nH]c2ccccc12  1%
29. CCOC(=O)c1c(NC(=O)COC(=O)c2c(C)noc2C)sc2c1CCC2  1%
30. CC(C)C[C@H](NC(=O)[C@@H]1O[C@H]1C(=O)O)C(=O)NCCCCN=C(N)N  1%
31. Cc1cccc(NC(=O)C2CCCN(C(=O)Nc3ccccc3)C2)c1C (stereo not given)  2%
32. S=C(c1ccc(N2CCOCC2)cc1)N1CCCCC1  2%
33. CC(=O)c1ccc(NC2OC(C)C(O)C(O)C2O)cc1 (stereo not given)  3%
34. COCc1nnc(SCC(=O)NC(C)c2ccccc2)n1-c1ccccc1 (stereo not given)  4%
35. Nc1ccc(S(=O)(=O)Nc2ncccn2)cc1  6%
36. Cc1ccc(C)c(NC(=O)CC(NCCCN2CCOCC2)C(=O)O)c1 (stereo not given)  7%
37. COC(=O)c1c(C(=O)OC)n(CCCN)c2ccc(C)cc12  9%
38. CCOc1ccccc1NC(=O)CCSc1nc2n[nH]c(C)c2c(=N)n1-c1ccccc1Cl  10%
39. COc1ccc(OC)c(C(=O)CSc2nnc(-c3ccc(OC)c(OC)c3)o2)c1  11%
40. Cc1cc(C(=O)CSc2nc3ccccc3[nH]2)c(C)n1C  12%
